Here are results for five compounds from PubChem BioAssay.

Values joined by “and” are separate entries in the source; they are usually repeats but may differ in a detail not shown here. Identical values can stand only once. Results filed as inconclusive are left out. Active and inactive are the calls of the source.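 The calls were made as follows, unless noted: active = efflux inhibition above 0.42, the validation set average plus 4 SD; inconclusive = no clear call, values can overlap the other calls; inactive = the rest.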

The nature of experiment [1]: rapamycin-like changes in RPL19A-GFP expression – cell-based, S. cerevisiae, multiplex flow cytometry, primary screen (AID 1862; in the data active = percent of DMSO control GFP below about 86%;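 also: lower values mimic rapamycin by blocking the RPL19A rise seen in DMSO cells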). The note with it: S. cerevisiae RPL19A-GFP strain, flow cytometry fluorescence, 3 h; at 10 µM; stronger effect = lower value. For orientation: In flow cytometry, cells or beads pass a laser one at a time.
The nature of experiment [2]: TOR pathway GLN3 branch reporter MEP2-GFP changes – S. cerevisiae, multiplex flow cytometry, primary screen (AID 1867;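 active = GFP response, as percent of the DMSO control, above the screen-wide mean plus 3 SD, about 139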;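 also: median GFP channel fluorescence of barcode-gated MEP2-GFP cells measured by flow cytometry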). The note with it: S. cerevisiae MEP2-GFP strain, 3 h, at 10 µM, stronger effect = higher value, 100% means same as DMSO wells.
The nature of experiment [3]: TOR pathway RTG branch CIT2 reporter changes – S. cerevisiae, GFP fusion, multiplex flow cytometry, primary screen (AID 1870;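 active = percent response above a set limit, the screen-wide mean plus 3 SD, cut at about 130% in these data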;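 also: barcoded CIT2-GFP strain pooled with four other GFP strains with rapamycin as positive control; median GFP fluorescence per well over plate mean of DMSO wells so 100% = DMSO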). The note with it: S. cerevisiae CIT2-GFP expression, 3 h, at 10 µM, stronger effect = higher value.
A short description of experiment [4]: TOR pathway LAP4-GFP level changes – S. cerevisiae, multiplex flow cytometry, primary screen (AID 1873;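 active = GFP signal, as percent of the solvent control, above the screen mean plus 3 SD, about 149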). The note with it: S. cerevisiae LAP4-GFP expression, 3 h, at 10 µM, stronger effect = higher value.
Experiment [5] is described as follows: yeast AGP1-GFP level changes, GLN3 branch – cell-based, multiplex flow cytometry, S. cerevisiae, primary screen (AID 1887;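 active = GFP signal above the screen-wide mean plus 3 SD, that is over about 124.5% of the solvent control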;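 also: AGP1-GFP fusion strain of S. cerevisiae within a five-strain barcoded multiplex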). The note with it: 3 h, at 10 µM, stronger effect = higher value.
Experiment [6] in a line: reduced mouse 2C T cell binding to pMHC/ICAM-1 vesicles – MLPCN validation set, flow cytometry, LFA-1/ICAM-1 modulator project, pilot screen (AID 2523;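 active = response below a set limit, under 55% cells CD8-positive and vesicle-bound, and CD8 cells' 90th-percentile brightness under 279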;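 as to vesicle binding response: mean PE anti-B7-1 fluorescence of CD8+ cells relative to row control; 100% = QL9-loaded vesicles with DMSO vehicle in the same plate row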). The note with it: 2C mouse CD8+ T cells, at 7 µM, stronger effect = lower value; double positive events: measured here: CD8+/vesicle+ event percentage.
The target of experiment [7] is Integrin beta-1 (Homo sapiens) + Integrin alpha-4 (Homo sapiens) (UniProt P13612+P05556). Kind of experiment: alpha4beta1 integrin LIBS antibody binding reduction – U937 cells, HUTS-21 mAb, flow cytometry, validation set, VLA-4 allosteric modulator project, pilot screen (AID 2674;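 active = inhibition above 50%, about 3 SD of the validation set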;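 also: antibody binding induced by the VLA-4 ligand LDV present at three times its Kd; 0% = LDV ligand with antibody and no compound and 100% = antibody without LDV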). The note with it: HUTS-21 LIBS mAb binding, at 6.7 µM, stronger effect = higher value, binding induced by LDV ligand.
Sequence of Integrin beta-1 (Homo sapiens) + Integrin alpha-4 (Homo sapiens) (P05556 whole entry, looked up): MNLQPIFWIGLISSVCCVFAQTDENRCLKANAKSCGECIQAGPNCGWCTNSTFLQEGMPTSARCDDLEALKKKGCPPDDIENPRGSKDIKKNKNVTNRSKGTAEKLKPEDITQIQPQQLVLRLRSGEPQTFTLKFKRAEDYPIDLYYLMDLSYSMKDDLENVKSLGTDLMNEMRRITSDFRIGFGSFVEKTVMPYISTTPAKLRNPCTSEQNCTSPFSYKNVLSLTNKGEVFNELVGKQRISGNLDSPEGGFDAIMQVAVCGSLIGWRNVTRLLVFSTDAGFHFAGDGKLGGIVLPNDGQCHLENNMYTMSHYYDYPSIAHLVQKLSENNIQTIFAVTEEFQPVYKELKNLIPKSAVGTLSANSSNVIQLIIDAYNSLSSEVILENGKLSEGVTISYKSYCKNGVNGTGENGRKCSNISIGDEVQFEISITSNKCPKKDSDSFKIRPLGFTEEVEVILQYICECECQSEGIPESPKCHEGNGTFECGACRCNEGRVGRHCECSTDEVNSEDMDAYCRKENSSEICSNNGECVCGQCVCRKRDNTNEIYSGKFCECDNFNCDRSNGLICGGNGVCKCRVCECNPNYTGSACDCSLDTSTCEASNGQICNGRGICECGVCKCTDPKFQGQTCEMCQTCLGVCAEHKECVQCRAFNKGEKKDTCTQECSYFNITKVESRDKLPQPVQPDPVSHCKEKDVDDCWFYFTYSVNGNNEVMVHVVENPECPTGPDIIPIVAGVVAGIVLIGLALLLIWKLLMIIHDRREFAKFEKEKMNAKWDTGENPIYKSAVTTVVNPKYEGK
Sequence of Integrin beta-1 (Homo sapiens) + Integrin alpha-4 (Homo sapiens) (P13612 whole entry, looked up): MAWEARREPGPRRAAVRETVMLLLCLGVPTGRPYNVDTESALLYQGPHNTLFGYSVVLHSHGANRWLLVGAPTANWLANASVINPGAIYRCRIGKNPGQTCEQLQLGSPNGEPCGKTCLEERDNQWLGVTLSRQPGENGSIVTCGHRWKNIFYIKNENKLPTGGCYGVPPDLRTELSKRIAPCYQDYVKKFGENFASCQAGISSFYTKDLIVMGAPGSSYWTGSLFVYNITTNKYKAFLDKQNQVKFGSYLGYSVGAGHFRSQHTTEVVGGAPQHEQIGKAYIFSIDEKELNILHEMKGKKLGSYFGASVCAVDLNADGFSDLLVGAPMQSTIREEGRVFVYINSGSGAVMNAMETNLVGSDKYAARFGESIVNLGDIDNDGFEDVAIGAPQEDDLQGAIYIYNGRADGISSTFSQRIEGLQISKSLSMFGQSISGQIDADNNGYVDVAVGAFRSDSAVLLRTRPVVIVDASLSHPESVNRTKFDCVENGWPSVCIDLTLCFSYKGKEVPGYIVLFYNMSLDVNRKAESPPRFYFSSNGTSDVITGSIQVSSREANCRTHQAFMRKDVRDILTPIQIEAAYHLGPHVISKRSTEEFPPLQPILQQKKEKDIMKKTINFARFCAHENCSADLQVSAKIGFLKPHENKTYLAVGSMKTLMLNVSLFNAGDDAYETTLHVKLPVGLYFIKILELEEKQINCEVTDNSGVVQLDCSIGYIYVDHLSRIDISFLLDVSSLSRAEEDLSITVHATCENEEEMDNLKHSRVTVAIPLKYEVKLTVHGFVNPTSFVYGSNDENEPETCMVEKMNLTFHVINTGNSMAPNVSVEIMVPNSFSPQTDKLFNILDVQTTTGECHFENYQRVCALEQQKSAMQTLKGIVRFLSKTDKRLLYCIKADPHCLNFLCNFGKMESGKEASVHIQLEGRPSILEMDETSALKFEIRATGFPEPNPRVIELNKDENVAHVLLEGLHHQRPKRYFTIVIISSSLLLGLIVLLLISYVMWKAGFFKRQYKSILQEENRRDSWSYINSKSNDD

Experiment [8] can be described thus: calorie-restriction mimetic ROS inhibitors, yeast – validation compound set, pilot screen (AID 2706;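 active = superoxide response below 65% of plate, a cut near 3 SD across the whole screen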;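 also: yeast exposed to compound for one week at 30 degrees C before staining; 100% = mean of all compound wells on the same plate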). The note with it: S. cerevisiae aging, superoxide DHE fluorescence; at 10 µM; stronger effect = lower value.
The target in experiment [9] is Beta-adrenergic receptor kinase 1 (Homo sapiens) (UniProt P25098). In words: GRK2 binders displacing RNA aptamer, biochemical, validation, human GRK2, bead flow cytometry (AID 488806;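 active = aptamer binding inhibition above 30%, about 3 SD of noise from non-fluorescent compounds; inactive = inhibition at or below 30%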). The note with it: bead-bound GRK2, FAM-aptamer displacement, at 10 µM, stronger effect = higher value.
Sequence of Beta-adrenergic receptor kinase 1 (Homo sapiens) (P25098 whole entry, looked up): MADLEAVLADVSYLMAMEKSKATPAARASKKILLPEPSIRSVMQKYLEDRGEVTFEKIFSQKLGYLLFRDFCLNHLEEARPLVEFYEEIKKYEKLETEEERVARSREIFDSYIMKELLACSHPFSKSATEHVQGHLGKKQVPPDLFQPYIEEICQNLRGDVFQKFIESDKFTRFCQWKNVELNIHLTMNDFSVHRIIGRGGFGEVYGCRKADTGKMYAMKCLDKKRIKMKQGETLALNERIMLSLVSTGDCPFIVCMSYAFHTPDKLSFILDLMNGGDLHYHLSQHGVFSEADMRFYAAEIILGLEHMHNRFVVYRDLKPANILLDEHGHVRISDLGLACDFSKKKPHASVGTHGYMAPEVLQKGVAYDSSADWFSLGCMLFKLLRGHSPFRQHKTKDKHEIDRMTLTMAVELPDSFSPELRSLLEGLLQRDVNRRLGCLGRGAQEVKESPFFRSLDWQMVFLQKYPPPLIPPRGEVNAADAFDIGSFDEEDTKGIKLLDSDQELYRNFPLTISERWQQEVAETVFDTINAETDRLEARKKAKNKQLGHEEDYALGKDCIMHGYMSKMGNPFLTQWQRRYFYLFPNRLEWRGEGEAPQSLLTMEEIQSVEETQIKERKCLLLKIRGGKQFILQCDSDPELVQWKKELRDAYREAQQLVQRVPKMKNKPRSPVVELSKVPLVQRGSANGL
The target in experiment [10] is Beta-2 adrenergic receptor (Homo sapiens) (UniProt P07550). Kind of experiment: agonist-induced loss of surface beta2AR – cell-based, FAP fluorogen, flow cytometry, validation set, pilot screen (AID 504459;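 active = percent response above 42, roughly 3 SD of non-fluorescent test compounds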;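 also: agonist-driven loss of surface beta2AR via internalization measured by FAP dye flow cytometry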). The note with it: Am2.2-beta2AR cells, at 10 µM, stronger effect = higher value.
Sequence of Beta-2 adrenergic receptor (Homo sapiens) (P07550 whole entry, looked up): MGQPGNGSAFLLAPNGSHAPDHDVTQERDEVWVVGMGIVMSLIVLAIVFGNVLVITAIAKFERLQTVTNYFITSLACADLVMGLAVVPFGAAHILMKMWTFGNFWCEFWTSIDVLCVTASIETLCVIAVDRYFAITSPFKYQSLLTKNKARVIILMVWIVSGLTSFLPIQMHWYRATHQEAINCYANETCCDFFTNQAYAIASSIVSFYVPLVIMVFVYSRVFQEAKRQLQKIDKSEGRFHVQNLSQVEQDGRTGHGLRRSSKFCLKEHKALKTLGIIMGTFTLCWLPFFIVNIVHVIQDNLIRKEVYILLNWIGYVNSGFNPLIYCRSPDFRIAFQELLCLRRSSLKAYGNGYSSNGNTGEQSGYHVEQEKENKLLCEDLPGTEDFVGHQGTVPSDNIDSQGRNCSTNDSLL
Experiment [11] concerns the target AP-2 complex subunit beta (Homo sapiens) (UniProt P63010). Kind of experiment: beta-arrestin/AP2 interaction blockers – biochemical, validation set, GST-AP2 beads, flow cytometry, pilot screen (AID 504541;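 active = inhibition above 54%, about 3 SD of non-fluorescent compounds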;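 also: AP2 carries R879A mutation and is captured from E. coli lysate; bead-bound FITC arrestin peptide fluorescence measuring arrestin peptide binding to AP2; 0% = DMSO wells and 100% = excess unlabeled arrestin peptide control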). The note with it: FITC arrestin peptide, at 10 µM, stronger effect = higher value, AP2 beta2 appendage fragment, R879A mutant.
Experiment [12] can be described thus: cytosolic pH regulators acting via V-ATPase – S. cerevisiae, pHLuorin, HTS validation (AID 504600; in the data active = response above about 15%;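 also: plate controls were DMSO for no effect and reference compound for full effect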). The note with it: V-ATPase proton transport, at 10 µM, stronger effect = higher value.
Experiment [13] has as its system anti-desmoglein-3 scFv antibody binding to human DSG3. Kind of experiment: blockers of pathogenic pemphigus antibody–desmoglein-3 binding – biochemical, validation compound set, bead-based, flow cytometry, pilot screen (AID 588368;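 active = binding below the plate cutoff, the plate median minus 3 SD, with a reading above zero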;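 also: signal is the median channel fluorescence of bead-bound GFP antibody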). The note with it: Protein G beads, DSG3-Fc, scFv-GFP binding, at 10 µM, stronger effect = lower value.
A short description of experiment [14]: Nile Red efflux blockade in pump-expressing yeast – validation compound set, multiplex, phenotypic, pilot screen (AID 588506).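 Also: Nile Red retained in cells so higher fluorescence means more efflux inhibition; 0 = negative control wells and 1 = enniatin B 25 µM full block.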 The note with it: S. cerevisiae pump-expressing triplex, Nile Red efflux flow cytometry; at 10 µM; stronger effect = higher value; the pumps come from Candida albicans.
In experiment [15] the target is ATP-binding cassette sub-family B member 6 (Homo sapiens) (UniProt Q9NP58). Kind of experiment: blockers of ABCB6-driven porphyrin uptake – K562-ABCB6 cells, flow cytometry, validation set, pilot screen (AID 588550;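 active = inhibition above the screen-wide mean plus 3 SD, about 51%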;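 also: 0% = DMSO wells and 100% = benzethonium chloride 70 µM positive control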). The note with it: K562-ABCB6 porphyrin accumulation, 1 h, at 10 µM, stronger effect = higher value.
Sequence of ATP-binding cassette sub-family B member 6 (Homo sapiens) (Q9NP58 whole entry, looked up): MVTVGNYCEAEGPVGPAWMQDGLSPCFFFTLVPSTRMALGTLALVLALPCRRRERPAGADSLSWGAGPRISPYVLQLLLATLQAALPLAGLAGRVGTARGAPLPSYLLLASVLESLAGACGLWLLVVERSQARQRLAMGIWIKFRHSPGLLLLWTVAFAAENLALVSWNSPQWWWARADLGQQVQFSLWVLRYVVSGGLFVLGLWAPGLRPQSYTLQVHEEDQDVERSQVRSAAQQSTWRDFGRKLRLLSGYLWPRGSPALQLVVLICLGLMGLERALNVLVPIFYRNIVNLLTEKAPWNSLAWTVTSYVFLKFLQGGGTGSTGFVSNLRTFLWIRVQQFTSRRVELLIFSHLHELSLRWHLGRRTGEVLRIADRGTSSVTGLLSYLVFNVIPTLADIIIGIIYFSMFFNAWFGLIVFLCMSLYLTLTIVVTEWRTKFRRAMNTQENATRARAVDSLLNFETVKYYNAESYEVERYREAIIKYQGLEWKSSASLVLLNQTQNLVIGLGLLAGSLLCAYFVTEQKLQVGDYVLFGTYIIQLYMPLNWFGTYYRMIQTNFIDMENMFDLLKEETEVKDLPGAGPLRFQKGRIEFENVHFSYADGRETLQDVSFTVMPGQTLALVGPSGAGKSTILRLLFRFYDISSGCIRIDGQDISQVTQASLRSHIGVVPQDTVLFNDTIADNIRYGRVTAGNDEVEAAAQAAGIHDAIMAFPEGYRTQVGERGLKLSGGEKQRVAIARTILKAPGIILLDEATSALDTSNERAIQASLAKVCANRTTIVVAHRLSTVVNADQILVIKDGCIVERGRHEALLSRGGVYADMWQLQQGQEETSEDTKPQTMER
The nature of experiment [16]: AML differentiation inducers, ER-HoxA9 marrow cells – cell-based, GFP/MAC1 double positive, flow cytometry, validation set, primary screen (AID 588685;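 active = differentiation response of at least 50%, scaled between solvent and reference control, from cells with both markers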;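 also: compound exposure lasts four days before antibody staining and flow analysis; 0% = DMSO wells and 100% = 5 µM fulvestrant positive control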). The note with it: stronger effect = higher value, normalized: vehicle 0, fulvestrant 100.

Sequence of AP-2 complex subunit beta (Homo sapiens) (P63010 whole entry, looked up, the tested form may be a part, one chain of several): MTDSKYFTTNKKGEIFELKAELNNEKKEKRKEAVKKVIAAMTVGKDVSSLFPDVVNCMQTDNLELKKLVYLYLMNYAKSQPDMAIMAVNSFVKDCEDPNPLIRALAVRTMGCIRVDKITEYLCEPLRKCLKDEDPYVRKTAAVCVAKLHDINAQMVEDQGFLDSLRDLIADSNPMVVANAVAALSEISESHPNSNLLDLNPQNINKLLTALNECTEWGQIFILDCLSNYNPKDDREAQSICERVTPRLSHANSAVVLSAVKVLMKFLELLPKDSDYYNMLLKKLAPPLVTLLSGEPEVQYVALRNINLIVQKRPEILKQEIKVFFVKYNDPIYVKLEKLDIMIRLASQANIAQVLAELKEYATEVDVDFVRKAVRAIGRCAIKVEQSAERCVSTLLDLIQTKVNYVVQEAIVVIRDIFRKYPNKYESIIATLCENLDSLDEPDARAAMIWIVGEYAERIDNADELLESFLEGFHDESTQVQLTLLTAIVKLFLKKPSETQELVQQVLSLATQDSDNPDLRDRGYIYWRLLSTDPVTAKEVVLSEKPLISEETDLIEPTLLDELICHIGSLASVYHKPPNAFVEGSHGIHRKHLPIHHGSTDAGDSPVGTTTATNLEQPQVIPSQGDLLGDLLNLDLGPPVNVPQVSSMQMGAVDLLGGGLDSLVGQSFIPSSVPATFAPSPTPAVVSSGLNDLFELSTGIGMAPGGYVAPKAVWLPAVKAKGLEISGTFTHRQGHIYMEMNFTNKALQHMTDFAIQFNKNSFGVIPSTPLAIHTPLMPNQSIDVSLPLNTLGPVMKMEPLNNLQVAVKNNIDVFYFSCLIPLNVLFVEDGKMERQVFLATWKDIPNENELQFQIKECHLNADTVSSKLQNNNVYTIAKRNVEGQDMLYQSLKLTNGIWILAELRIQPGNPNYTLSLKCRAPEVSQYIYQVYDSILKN

The inhibition is the relative decrease from the control value, in per cent. In the case of `CN1[C@@H]2CC(OC(=O)[C@H](CO)c3ccccc3)C[C@H]1[C@@H]1O[C@@H]12` (stereo not given in full), the percent of DMSO control GFP in experiment [1] is 107% (inactive) and 99.1% (inactive). For the same compound, the GFP response vs DMSO in experiment [2] is 101% (inactive) and 115% (inactive); in [4], 109% (inactive) and 117% (inactive). The percent response of DMSO control in experiment [3] was 109% (inactive) and 93.9% (inactive). The GFP response, % of DMSO in experiment [5] was 114% (inactive) and 103% (inactive). Also, the double positive events in experiment [6] was 62.9% and 62.1%. Further, in experiment [6], the vesicle binding response was 177% (inactive) and 215% (inactive). Further, the inhibition in experiment [7] was 0.25% (inactive) and 6.4% (inactive); in [11], 14.7% (inactive) and 37.8% (inactive); in experiment [15], -10% (inactive) and 4% (inactive). In addition, in [8], the superoxide response (% of plate) is 99.8% (inactive) and 101% (inactive). Further, the aptamer binding inhibition in experiment [9] is -1% (inactive) and 3% (inactive). The response in [10] was -2.34% (inactive) and -12.4% (inactive); in experiment [12], -8.23% (inactive) and -3.95% (inactive). For the same compound, in experiment [13], the binding (% of control) was 101% (inactive) and 98.7% (inactive). For the same compound, in [14], the efflux inhibition (fraction of control) was -0.26 (inactive) and -0.1 (inactive). Further, the differentiation response in experiment [16] was -3.11% (inactive) and -2.4% (inactive).
`NC(N)=NC(N)=Nc1ccc2ccccc2c1`: the percent of DMSO control GFP in experiment [1] is 102% (inactive). The GFP response vs DMSO in [2] was 97.4% (inactive); in experiment [4], 85.4% (inactive). For the same compound, the percent response of DMSO control in experiment [3] was 104% (inactive). In experiment [5], the GFP response, % of DMSO was 95.8% (inactive). The compound also showed a double positive events in experiment [6] of 58.7%. The vesicle binding response in experiment [6] was 183% (inactive). The inhibition in [7] was 3.67% (inactive); in [11], 16% (inactive); in experiment [15] it was -3% (inactive). Moreover, the superoxide response (% of plate) in experiment [8] is 106% (inactive). In experiment [9], the aptamer binding inhibition is 1% (inactive). Also, the values for the response in [10] and in experiment [12] were 18% (inactive) and -3.32% (inactive), respectively. Moreover, in experiment [13], the binding (% of control) was 97.8% (inactive). For the same compound, in experiment [14], the efflux inhibition (fraction of control) is -0.21 (inactive). Further, the differentiation response in experiment [16] is -0.8% (inactive).
Regarding `COc1ccc(NC(=O)N2CCCCC2c2cccnc2)cc1` (stereo not given), in experiment [1], the percent of DMSO control GFP is 98.9% (inactive). The GFP response vs DMSO in experiment [2] was 105% (inactive); in [4], 109% (inactive). The percent response of DMSO control in experiment [3] is 99% (inactive). In experiment [5], the GFP response, % of DMSO was 105% (inactive). In experiment [6], this compound gave a double positive events of 59.7%. Moreover, the vesicle binding response in [6] was 454% (inactive). In addition, the figures for the inhibition in experiment [7], in experiment [11] and in experiment [15] were 7.4% (inactive), 0.21% (inactive) and -2% (inactive), respectively. The superoxide response (% of plate) in experiment [8] was 116% (inactive). For the same compound, the aptamer binding inhibition in experiment [9] is 7% (inactive). The response in experiment [10] was -25.6% (inactive); in experiment [12], 3.03% (inactive). Also, in experiment [13], the binding (% of control) is 103% (inactive). For the same compound, the efflux inhibition (fraction of control) in [14] is 0 (inactive). Further, the differentiation response in experiment [16] was -18.8% (inactive).
Consider `COc1cccc2c(=O)c3ccccc3oc12`, for which the percent of DMSO control GFP in experiment [1] is 93.9% (inactive). The figures for the GFP response vs DMSO in experiment [2] and in experiment [4] were 117% (inactive) and 74.3% (inactive), respectively. Moreover, the percent response of DMSO control in experiment [3] was 111% (inactive). Moreover, in experiment [5], the GFP response, % of DMSO is 88% (inactive). This compound also gave a double positive events in experiment [6] of 61.1%. For the same compound, the vesicle binding response in [6] is 134% (inactive). The inhibition was -9.06% (inactive) in experiment [7], -2.99% (inactive) in experiment [11] and 15% (inactive) in experiment [15]. For the same compound, the superoxide response (% of plate) in experiment [8] was 109% (inactive). Moreover, in experiment [9], the aptamer binding inhibition was 2% (inactive). In addition, the response in experiment [10] was -12.3% (inactive); in experiment [12], 0.55% (inactive). In experiment [13], the binding (% of control) was 96% (inactive). For the same compound, in [14], the efflux inhibition (fraction of control) is 0.27 (inactive). The differentiation response in [16] was -3.28% (inactive).
As to `NNC(=O)c1ccncc1`, the percent of DMSO control GFP in experiment [1] was 102% (inactive). In addition, the GFP response vs DMSO is 113% (inactive) in experiment [2] and 117% (inactive) in experiment [4]. Besides, the percent response of DMSO control in experiment [3] was 93.9% (inactive). For the same compound, the GFP response, % of DMSO in experiment [5] is 105% (inactive). This compound showed a double positive events in experiment [6] of 61.7%. In addition, the vesicle binding response in experiment [6] is 175% (inactive). The inhibition was -14.1% (inactive) in experiment [7], -2.19% (inactive) in experiment [11] and 1% (inactive) in experiment [15]. The superoxide response (% of plate) in experiment [8] is 90.8% (inactive). Besides, the aptamer binding inhibition in experiment [9] was 4% (inactive). Moreover, the response in experiment [10] was -10.5% (inactive); in experiment [12] it was 2.56% (inactive). Further, the binding (% of control) in [13] was 98.4% (inactive). Moreover, the efflux inhibition (fraction of control) in [14] is -0.1 (inactive). In experiment [16], the differentiation response was -2.4% (inactive).
